Screens (PubChem BioAssay)
In the library only some 1.2% were active in any assay of this set; here they are far more common.
KCNH2 3.1 block = inhibitors of human KCNH2 3.1 potassium channel isoform; U2OS KCNH2 3.1, thallium flux FluxOr; active compounds read low; activity change, % (tested at about 1.8 µM); 340,000 tested, 0.95% active;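 active = maximum activity change below -70%; inconclusive = maximum activity change from -70% to -50%; inactive = maximum activity change above -50%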;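 note: thallium influx rate constant from kinetic fluorescence after stimulation buffer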
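Thallium flux via FluxOr fluorescence (Red40 quencher, 45 min loading) in U2OS cells virally expressing the KCNH2 3.1 isoform (1.77 x 10^8 /mL virus, overnight at 37 C). Rate constants from 2-min kinetic reads post-stimulation, normalised to positive and negative controls.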
hERG WT inh = KCNH2 (human, wildtype) channel inhibition; U2OS, BacMam KCNH2, thallium flux FluxOr; active compounds read low; activity change, % at 1.84 µM; 340,000 tested, 0.37% active; AID 720551;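 active = maximum activity change below -70%; inconclusive = maximum activity change between -70% and -50%; inactive = maximum activity change above -50%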
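U2OS cells were transduced with wild-type KCNH2 virus (2.03 x 10^8 / mL) for 4 h at room temperature, then cultured overnight at 37 C. Thallium flux was read with FluxOr dye. Rate constants were normalized to DMSO controls.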
PTAP TSG101 blk = blocks PTAP/TSG101 interaction to inhibit HIV-1 budding. AID 493005. Fluorescence polarization, FITC-PTAP peptide / Tsg101 binding. Potency, µM (top dose mostly 115 µM), most hits filed as inhibitors. 340,000 tested, under 10 active; active = well fitted inhibition curve with a large enough effect in the main read-out, with a control signal flat, not every such curve was filed as active; inconclusive = small, poorly fitted or top-dose-only effect, or effect the other way, or a change in a side signal; inactive = no such curve, though single readings can be large or run the other way
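Compounds were pin-transferred onto Tsg101 binding domain (10 uM final) in HEPES pH 7.5 buffer, then FITC-PTAP peptide was added at 50 nM final. After 20 min at RT, polarization reported peptide displacement across a qHTS concentration series.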
Tb PFK inh-1 = blocks T. brucei phosphofructokinase; T. brucei PFK, ADP-Glo luminescence; Potency, µM (doses to about 57.5 µM), hits mostly inhibitors; 330,000 tested, 0.17% active; AID 485367; note: nearly all actives have a fitted effect of over 60% in size
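Luminescent ADP detection (ADP-Glo, two-step: ATP depletion then ADP-to-ATP conversion for luciferase) reported PFK activity after 45 min room-temperature reaction of 1.25 nM enzyme with 0.5 mM F6P and 0.1 mM ATP at pH 8.0.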
TbPFK ATP = Tb phosphofructokinase inhibition, orthogonal luminescence; shares compounds with Tb PFK inh-1; Tb PFK enzyme, ATP depletion, Kinase-Glo Plus luminescence; Potency, µM (doses to about 57.5 µM); 1,100 tested, 47% active; calls by dose curve; note: nearly all actives have a fitted effect of over 60% in size
Tb PFK inh-2 = validation of T. brucei phosphofructokinase inhibitors | purified T. brucei PFK, ADP-Glo luminescence, 45 min | 1,100 tested, 41% active | shares compounds with Tb PFK inh-1 | Potency, µM (doses to about 57.5 µM), hits mostly inhibitors; note: nearly all actives have a fitted effect of over 60% in size
A number is an active result; . = inactive; ? = inconclusive; / = not tested or not shown. Unless noted, calls come from the whole dose curve; as a rule, active = well fitted inhibition curve with a large enough effect; inconclusive = small, poorly fitted or top-dose-only effect, or effect the other way; inactive = flat fitted curve, though single readings scatter.

SMILES	KCNH2 3.1 block	hERG WT inh	PTAP TSG101 blk	Tb PFK inh-1	TbPFK ATP	Tb PFK inh-2
C=CCn1c(O)c(C(C)=NCCCn2ccnc2)c(=O)[nH]c1=O	.	.	.	.	/	/
CC1(C)NC(=S)C(C)(C)N1N=O	.	.	.	/	/	/
NS(=O)(=O)c1cccc(NC(=O)Cc2ccc(Cl)c(Cl)c2)c1	.	.	.	6µM	3µM	11µM
CCOC(=O)c1sc(=S)n(C)c1NC(=O)c1ccccc1	.	.	.	?	21µM	?
O=C1NC(=S)NC(=O)C1Cc1ccccc1O	.	.	.	/	/	/
C=CCN1C(=O)c2ccccc2Sc2ccc(C(=O)N3CCC4(CC3)OCCO4)cc21	.	.	.	.	/	/
O=C(CSC1=NS(=O)(=O)c2cc(Cl)ccc2N1)Nc1cccc(F)c1	.	.	.	?	23.9µM	?
Cc1nn(Cc2ccccc2)c(C)c1C(=O)OCC(=O)Nc1ccccc1SCC#N	.	.	.	.	/	/
O=C(COC(=O)c1cccc(O)c1)Nc1ccc(Cl)cc1C(=O)c1ccccc1	.	.	.	.	/	/
O=C(COc1ccc(F)c(Cl)c1)c1ccc[nH]1	.	.	.	?	?	?
COC(=O)C1C(O)CC2CCC1N2C (configuration not stated)	.	.	.	.	/	/
CCn1c(CCNC(=O)c2ccc(OC)cc2)nnc1SCc1ccc(Cl)c(Cl)c1	.	.	.	16.9µM	12µM	23.9µM
Cc1ccc(NC2=C(NC(=O)c3ccccc3)C(=O)c3ccccc3C2=O)cc1Cl	.	.	.	?	?	6.7µM
Cc1nnc(NC(=O)c2cc(-c3ccco3)nc3ccccc23)s1	/	/	/	?	9.5µM	?
O=C(O)c1cccc(NC(=O)N2C[C@H]3C[C@@H](C2)c2cccc(=O)n2C3)c1	.	.	.	.	/	/
C[C@H](NC(=O)N1C[C@H]2C[C@@H](C1)c1cccc(=O)n1C2)C(=O)Nc1ccccc1F	.	.	.	.	/	/
CSc1ccccc1NP1(=O)OCC(C)([N+](=O)[O-])CO1 (configuration not stated)	.	.	.	/	/	/
CC(=O)N[C@@H]1c2c(ccc3ccccc23)OC[C@@H]1COC(C)=O	.	.	.	?	.	?
C[C@]1(O)CCC2C3CC[C@H]4C[C@@H](OC(=O)CNC(=O)CN)CC[C@]4(C)C3CC[C@@]21C (some centres not stated)	.	.	.	.	/	/
O=C1C=C(c2ccccc2)C(=O)N1Nc1ccccc1	/	.	.	23.9µM	21.3µM	?
CN(C)S(=O)(=O)c1cc(NC(=O)COC(=O)Cc2ccccc2)ccc1Cl	.	.	.	.	/	/
CN(C)c1ccc(NC(=O)c2ccc(Cn3cc([N+](=O)[O-])cn3)cc2)cc1	.	.	.	24µM	12µM	27µM
O=C(NCCCN1CCOCC1)c1sc2cc([N+](=O)[O-])ccc2c1Cl	.	.	.	10.7µM	3.38µM	4.26µM
O=C(NCCO)c1nsnc1NCCCl	.	.	.	.	/	/
Nn1c(SCC(=O)Nc2cccnc2Cl)nnc1-c1ccccc1	.	.	.	?	9.5µM	11µM
SMILES	KCNH2 3.1 block	hERG WT inh	PTAP TSG101 blk	Tb PFK inh-1	TbPFK ATP	Tb PFK inh-2
CCOC(=O)C/C(C)=N/NC(=O)CNc1cccc(Cl)c1C	.	.	.	23.9µM	.	.
CCn1c(C)c(C(=O)Nc2ccc(OC)cc2)c2cc(OC)ccc21	.	.	.	.	/	/
CN1CCN(c2ccc(NC(=O)Oc3ccccc3)cc2)CC1	.	.	.	.	/	/
Oc1cccc2cccnc12	/	/	/	.	/	/
C=C(C)C(=O)Nc1cccc(C2=NOC3(C2)C[C@@H](C(N)=O)N(C(=O)C(=C)C)C3)c1 (some centres not stated)	.	.	.	?	2.7µM	1.7µM
Cc1nc(SCC(=O)N2CCOCC2)c2c(=O)n(C)c(=O)n(C)c2n1	.	.	.	23.9µM	.	.
O=C(Nc1ccc(Cl)c([N+](=O)[O-])c1)ONC1=NCCCCC1	.	.	.	?	?	?
COC(=O)C1=C(c2ccc(F)cc2OCc2ccccc2)C[C@@H]2CC[C@H]1N2C(=O)N1CCC(O)(c2ccc(Cl)cc2)CC1	.	.	.	.	/	/
O=C1CC(=O)N(c2cccc(Cl)c2)C(=O)N1	.	.	.	.	/	/
CCc1ccc(C2=NN(CCC(=O)N3CCC4(CC3)OCCO4)C(=O)CC2)cc1	.	.	.	.	/	/
